Source: PubChem BioAssay (NCI)
Compounds without any hit were thinned out: in the full panel of roughly 83,000, 20% have a hit.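 For each line, cells grew in 96-well plates with the test compound present at a single concentration for 48 hours.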 Active and inactive are the calls of the source. How the source made its calls: active means growth percent below 10; inactive means the rest.

These compounds were tested on HL-60(TB) leukemia (assay: NCI-60 one-dose screen, 48 h (100 = growth as untreated, 0 = no growth, -100 = all killed)). Details: 10 µM unless noted.

SMILES | growth
O=C(Nc1cccnc1Nc1ccccc1)c1cn(Cc2cccc(Oc3ccccc3)c2)nn1 | 18.9% (inactive)
O=c1[nH]nnc2c1ncn2C1OC(CO)C(O)C1O (stereo not drawn) | 25.2% (inactive)
O=C(Nc1ccc(Cl)cc1)c1cc(-c2ccc(Cl)cc2)c2sc(=O)[nH]c2n1 | -53.7% (active)
